Bioassay records (PubChem)
KCNH2 3.1 block: KCNH2 3.1 (human) potassium channel inhibition. activity change, % (tested at about 1.8 µM). AID 720553. U2OS KCNH2 3.1, thallium flux FluxOr; active compounds read low. 340,000 tested, 0.95% active;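 active = maximum activity change below -70%; inconclusive = maximum activity change from -70% to -50%; inactive = maximum activity change above -50%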;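 note: thallium influx rate constant from kinetic fluorescence after stimulation buffer; % is set by controls: 0 for no effect and ±100 for the full control effect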
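Normalized rate constant (relative to positive and negative DMSO controls) derived from a 2 min kinetic fluorescence read after stimulation; U2OS cells expressing the 3.1 isoform via virus at 1.77 x 10^8 /mL.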
hERG WT inh: blocks the wildtype human KCNH2 potassium channel; Q12809; U2OS, BacMam KCNH2, thallium flux FluxOr; active compounds read low; activity change, % at 1.84 µM; 340,000 tested, 0.37% active;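 active = maximum activity change below -70%; inconclusive = maximum activity change between -70% and -50%; inactive = maximum activity change above -50%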; note: % is set by controls: 0 for no effect and ±100 for the full control effect
Target sequence (Q12809 whole entry, looked up): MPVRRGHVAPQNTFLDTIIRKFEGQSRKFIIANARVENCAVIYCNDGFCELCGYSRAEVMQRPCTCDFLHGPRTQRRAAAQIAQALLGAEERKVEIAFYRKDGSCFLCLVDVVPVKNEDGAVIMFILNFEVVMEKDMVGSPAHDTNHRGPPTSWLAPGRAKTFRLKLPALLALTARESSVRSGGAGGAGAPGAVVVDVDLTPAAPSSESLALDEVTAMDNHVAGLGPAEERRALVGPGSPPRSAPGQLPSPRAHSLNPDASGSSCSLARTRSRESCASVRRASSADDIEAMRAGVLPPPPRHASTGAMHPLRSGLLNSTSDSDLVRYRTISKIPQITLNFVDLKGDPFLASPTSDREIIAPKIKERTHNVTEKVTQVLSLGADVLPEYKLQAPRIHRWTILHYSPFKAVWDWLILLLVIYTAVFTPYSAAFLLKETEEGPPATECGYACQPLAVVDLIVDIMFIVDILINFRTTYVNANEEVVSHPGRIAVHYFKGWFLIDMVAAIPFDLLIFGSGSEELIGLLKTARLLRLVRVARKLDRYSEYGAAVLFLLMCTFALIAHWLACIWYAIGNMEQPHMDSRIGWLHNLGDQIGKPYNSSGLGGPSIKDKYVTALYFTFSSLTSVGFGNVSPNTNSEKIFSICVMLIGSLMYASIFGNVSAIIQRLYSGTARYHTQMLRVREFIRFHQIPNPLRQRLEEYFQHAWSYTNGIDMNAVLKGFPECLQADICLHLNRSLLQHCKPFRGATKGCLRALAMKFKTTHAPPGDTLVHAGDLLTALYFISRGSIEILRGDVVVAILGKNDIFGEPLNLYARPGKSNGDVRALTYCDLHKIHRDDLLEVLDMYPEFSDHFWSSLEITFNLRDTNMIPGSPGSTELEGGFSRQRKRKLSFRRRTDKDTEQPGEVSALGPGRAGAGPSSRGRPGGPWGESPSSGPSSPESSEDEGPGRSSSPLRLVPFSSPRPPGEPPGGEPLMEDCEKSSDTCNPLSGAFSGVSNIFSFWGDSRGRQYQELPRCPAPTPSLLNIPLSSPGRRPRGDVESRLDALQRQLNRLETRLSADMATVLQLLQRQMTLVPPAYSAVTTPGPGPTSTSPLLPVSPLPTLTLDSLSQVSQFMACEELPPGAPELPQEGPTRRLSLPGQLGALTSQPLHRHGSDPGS
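U2OS cells were transduced with wild-type KCNH2 virus (2.03 x 10^8 / mL) for 4 h at room temperature, then cultured overnight at 37 C. Thallium flux was read with FluxOr dye. Rate constants were normalized to DMSO controls.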
Apoferritin bind: binds horse apoferritin like a general anesthetic | P02791 | apoferritin/1-aminoanthracene competitive binding, fluorescence | Potency, µM (doses to about 77.5 µM), for inactives: at the highest dose activity change, negative = displacement, hits mostly inhibitors | 350,000 tested, 0.074% active; note: potency is the fitted concentration of half-maximal effect; % is set by controls: 0 for no effect and ±100 for the full control effect; nearly all actives have a fitted effect of over 20% in size
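10 uM apoferritin + 50% sat. 1-AMA, PBS; cpd 10 min RT; Ex380/Em535 endpoint; normalized to free probe vs complex; 4-param Hill fit; propofol titration as pos. ctrl.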
S-ASM inh: inhibitors of human secretory acid sphingomyelinase; Potency, µM (titrated, usually from 57.5 µM), for inactives: top-dose activity change, negative = inhibition, most hits filed as inhibitors; placental ASM, HMU-PC fluorogenic substrate, 60 min; P17405; 340,000 tested, 0.006% active; note: potency is the fitted concentration of half-maximal effect
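Fluorescence read-out (Ex 386 nm, Em 447 nm) after stopping the reaction at pH 10. Enzyme: ASM from human placenta; substrate HMU-PC0, 9 uM final; 60 min, 37 °C. Compound preincubation 10 min, ambient temperature.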
IDH1 R132H inh: blocks human mutant IDH1 R132H enzyme; O75874; IDH1-R132H enzyme, NADPH consumption, diaphorase/resazurin fluorescence; Potency, µM (titrated, usually from 76.6 µM), for inactives: at the highest dose activity change, negative = inhibition, actives largely listed as inhibitors; 390,000 tested, 0.093% active; note: potency is the fitted concentration of half-maximal effect; % is set by controls: 0 for no effect and ±100 for the full control effect; nearly all actives have a fitted effect of over 65% in size
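IDH1-R132H (0.5 ug/mL) preincubated 30 min with compound, then NADPH (0.016 mM) and alpha-KG (2 mM) added; 80 min at RT, pH 7.5. Remaining NADPH coupled via diaphorase/resazurin to fluorescence (540/590 nm); concentration-response curves normalized to no-enzyme control.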
Resorufin autofl: interferes with resorufin fluorescence in IDH1 counter-screen | shares compounds with IDH1 R132H inh | 750 tested, under 10 active | inhibition of signal, % at 51.2 µM | Resorufin detection reagent fluorescence interference, cell-free;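 note: 0% = wells with normal resorufin and full inhibition = wells lacking resorufin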
IDH1 WT: inhibits human wild-type IDH1, mutant selectivity check. shares compounds with IDH1 R132H inh. WT IDH1 enzyme, NADPH diaphorase/resazurin fluorescence. Potency, µM (titrated, usually from 115 µM), for the others: at the top dose activity change, negative = inhibition, hits mostly inhibitors. 750 tested, 9% active. AID 623995;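 note: potency is the fitted concentration of half-maximal effect; 0% = full WT IDH1 enzyme control and full inhibition = no enzyme wells; nearly all actives have a fitted effect of over 55% in size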
IDH1 R132H conf: mutant IDH1 (human) inhibition, confirmed; IDH1 R132H enzyme, NADPH diaphorase/resazurin fluorescence; Potency, µM (titrated, usually from 76.6 µM), without a hit: top-dose activity change, negative = inhibition, actives largely listed as inhibitors; shares compounds with IDH1 R132H inh; 750 tested, 83% active; note: potency is the fitted concentration of half-maximal effect; nearly all actives have a fitted effect of over 50% in size
The depositor's hits bear a star; i = inactive; ? = inconclusive; . = no result shown. Sampled rows, rich in hits. Any-hit rate of the full collection: about 1.2%. Unless noted, calls come from the whole dose curve; as a rule, active = well fitted curve in the direction sought with a large enough effect; inconclusive = small, poorly fitted or top-dose-only effect, or another doubt; inactive = no such curve, though single readings can be large; an effect the other way counts as inactive or inconclusive.

SMILES | KCNH2 3.1 block | hERG WT inh | Apoferritin bind | S-ASM inh | IDH1 R132H inh | others
COc1ccc(S(=O)(=O)N=Nc2c(O)[nH]c3ccccc23)cc1 | . | -16 | -7% | 1% | 52µM* | Resorufin autofl=-1;IDH1 WT=143%;IDH1 R132H conf=?
COc1cccc(C2c3c(-c4ccccc4O)n[nH]c3C(=O)N2Cc2ccco2)c1 (centres undefined) | -19 | -4 | -3% | -14% | 52µM* | Resorufin autofl=0;IDH1 WT=-5%;IDH1 R132H conf=40µM*
CC(C)Cn1c(SCC(=O)c2c(N)n(C)c(=O)n(C)c2=O)nc2ccccc21 | -32 | -116* | -13% | 2% | 3%
CCOC(=O)c1ccc(N2C(=O)c3n[nH]c(-c4cccs4)c3C2c2ccc(O)c(OC)c2)cc1 (centres undefined) | . | . | -20% | . | ? | Resorufin autofl=4;IDH1 WT=0%;IDH1 R132H conf=14µM*
Cc1ccc(C(=O)NCc2ccccc2)cc1NC(=O)c1nsc2ccccc12 | . | . | -8% | . | -8%
CC1CCN(CCOCCOc2ccc(Br)cc2Cl)CC1 | ? | 0 | 4% | -3% | 1%
Cc1cc(NC(=O)CCC(=O)N(c2ccccc2C)C(C(=O)NC2CCCC2)c2ccccc2)no1 (centres undefined) | -12 | -7 | -10% | -13% | ? | Resorufin autofl=2;IDH1 WT=10%;IDH1 R132H conf=25µM*
OCCC1CN(CC#Cc2ccccc2)CCN1C1CCCC1 (centres undefined) | 8 | 12 | -8% | 5% | -3%
CC(=O)N1CCc2c(sc3c2c(=O)n(-c2cccc(Cl)c2C)c(=O)n3Cc2ccccc2C)C1 | . | . | -9% | . | ? | Resorufin autofl=-4;IDH1 WT=40µM*;IDH1 R132H conf=28µM*
O=C(O)CCn1c(=O)n(CCC(=O)O)c(=O)n(CCC(=O)O)c1=O | -11 | -5 | -2% | 3% | ? | Resorufin autofl=3;IDH1 WT=5%;IDH1 R132H conf=-4%
N=c1c(S(=O)(=O)c2ccccc2)cc2c(=O)n3ccccc3nc2n1C1CCCC1 | -47 | 24 | -5% | 0% | 18µM* | Resorufin autofl=0;IDH1 WT=5%;IDH1 R132H conf=7.1µM*
O=C(NC1CCCC1)C(c1ccc(F)cc1)N(C(=O)Cc1cccs1)c1ccc2c(c1)OCCO2 (centres undefined) | 1 | -17 | -4% | 0% | 10µM* | Resorufin autofl=6;IDH1 WT=-8%;IDH1 R132H conf=6.3µM*
CCC(c1nnnn1C1CCCCC1)N(Cc1ccco1)Cc1cc2ccc(OC)cc2[nH]c1=O (centres undefined) | -8 | 4 | -5% | -25% | ? | Resorufin autofl=-5;IDH1 WT=4%;IDH1 R132H conf=?
CCCCC(C(=O)NC1CCCC1)N(C(=O)c1snc(C(N)=O)c1N)c1ccc(C)cc1 (centres undefined) | -5 | -5 | -2% | 84% | ? | Resorufin autofl=-4;IDH1 WT=0%;IDH1 R132H conf=?
C=C1CC2(CC(c3ccccc3)OC(c3ccccc3)C2)OC1=O (centres undefined) | -16 | -1 | . | -2% | 58µM* | Resorufin autofl=2;IDH1 WT=?;IDH1 R132H conf=22µM*
COc1cc2ncc(C(=O)c3ccc(C)cc3)c(N3CCCCC3)c2cc1OC | . | . | -12% | . | ? | Resorufin autofl=-8;IDH1 WT=-11%;IDH1 R132H conf=14µM*
O=C(O)c1[nH]c2ccc([N+](=O)[O-])cc2c1-c1ccccc1 | -194* | 0 | -12% | 2% | -14%
CCOc1ccc(/C=C/c2nc(C#N)c(N(C)C)o2)cc1 | . | . | 33% | . | 23%
COCCn1c(SCC(=O)N2CCc3ccccc3C2)nc2cc(Cl)ccc2c1=O | 3 | 1 | -16% | -8% | 26µM* | Resorufin autofl=-7;IDH1 WT=8%;IDH1 R132H conf=11µM*
Cn1c2ccccc2c(=O)c2c(=O)n(-c3ccccc3)c(C3CCCCC3)nc21 | -4 | -4 | -5% | -5% | 12µM* | Resorufin autofl=-2;IDH1 WT=25µM*;IDH1 R132H conf=4.5µM*
CC(C)(C)c1cc(CP(=O)(c2ccccc2)c2ccccc2)cc(C(C)(C)C)c1O | -18 | ? | 0% | -8% | ? | Resorufin autofl=-1;IDH1 WT=-3%;IDH1 R132H conf=28µM*
CC(CNC(=O)C1CCN(Cc2cc3ccccc3n2Cc2ccccc2)CC1)c1ccccc1 (centres undefined) | . | . | 5% | . | -3%
C[C@H](CO)N1C[C@H](C)[C@@H](CN(C)CC2CCOCC2)Oc2cc(C#Cc3ccccc3F)ccc2S1(=O)=O | -13 | -3 | . | . | ?
CC1(C)Cc2c(c(N3CCOCC3)nc3sc4c(NN)ncnc4c23)CS1 | -7 | 4 | -9% | 3% | 23µM* | Resorufin autofl=-5;IDH1 WT=?;IDH1 R132H conf=14µM*
COc1cc(/C=N/NC(=O)CC2(C)OCCCO2)ccc1OCc1ccccc1 | -9 | 4 | 5% | 2% | 1%
SMILES | KCNH2 3.1 block | hERG WT inh | Apoferritin bind | S-ASM inh | IDH1 R132H inh | others
Cc1ccc(NC(=O)C(=O)c2cc(C)n(-c3ccc(F)cc3)c2C)cc1C | . | . | -14% | . | -7%
Cc1ccc(NC(=O)CN2C(=O)COc3ccc(S(=O)(=O)N4CCCCCC4)cc32)cc1Cl | . | . | -23% | . | ? | Resorufin autofl=-8;IDH1 WT=0%;IDH1 R132H conf=14µM*
Cc1cc2n(n1)C(c1sccc1C)Nc1ccccc1-2 (centres undefined) | 1 | -6 | -9% | -1% | -2%
CNc1nc(Cl)c(SC)c(NC2CCCCC2)n1 | . | -13 | -8% | -6% | -3%
O=C1CCSC2(C(=O)N(Cc3ccc(F)cc3)c3ccccc32)N1c1ccc(Cl)cc1 (centres undefined) | . | . | 1% | . | ? | Resorufin autofl=-8;IDH1 WT=-15%;IDH1 R132H conf=20µM*
Cc1ccc(C)c(S(=O)(=O)c2cn(C)c3cc(N4CCCCC4C)c(F)cc3c2=O)c1 (centres undefined) | . | . | 34% | . | ? | Resorufin autofl=4;IDH1 WT=3%;IDH1 R132H conf=16µM*
CCOc1cccc(C2c3c(-c4cc(C)ccc4O)n[nH]c3C(=O)N2Cc2ccco2)c1 (centres undefined) | . | . | -6% | . | 32µM* | Resorufin autofl=1;IDH1 WT=-2%;IDH1 R132H conf=11µM*
COc1cc(SC#N)ccc1N=Cc1c(C)[nH]n(-c2ccc(C)cc2C)c1=O | 0 | 0 | ? | 23% | 41µM* | Resorufin autofl=2;IDH1 WT=14%;IDH1 R132H conf=16µM*
Cc1ccc(N(C(=O)C(F)(F)F)C(C(=O)NC2CCCCC2)c2cccs2)cc1 (centres undefined) | -8 | 5 | -14% | -4% | ? | Resorufin autofl=0;IDH1 WT=-8%;IDH1 R132H conf=11µM*
CCO[C@@H]1OC(C(=O)Nc2ccccc2)=C[C@H](c2ccc(C(F)(F)F)cc2)[C@H]1CCCO | . | . | -8% | -16% | ? | Resorufin autofl=-4;IDH1 WT=-4%;IDH1 R132H conf=22µM*
COc1ccc(C2c3c(n(C)c4ccccc34)C(=O)N2CC(=O)Nc2c(C)cc(C)cc2C)cc1 (centres undefined) | . | . | ? | . | ? | Resorufin autofl=-4;IDH1 WT=-10%;IDH1 R132H conf=?
Cc1ccc(CNC(=O)c2cccc(-n3cnc4cccnc43)c2)cc1 | . | . | ? | . | 0%
Cc1cc(C(=O)CN2C(=O)CN(C)C2=O)c(C)n1-c1cccc(S(=O)(=O)N2CCOCC2)c1 | -15 | -10 | -8% | -7% | 0%
COc1cc2cnc(-c3ccccc3)c(-c3ccc(C#N)cc3)c2cc1OC | 3 | -7 | . | -19% | 32µM* | Resorufin autofl=0;IDH1 WT=?;IDH1 R132H conf=8.9µM*
CCN(CC)CCNS(=O)(=O)c1ccc(Cl)cc1 | -6 | -2 | -6% | 7% | 2%
CC(=O)SC1CC(=O)N(c2ccc(C(C)(C)C)cc2)C1=O (centres undefined) | -5 | -5 | -16% | -3% | ? | Resorufin autofl=3;IDH1 WT=2%;IDH1 R132H conf=22µM*
